# Experimental data from the supplement of paper PMC6555819.
# How the values were obtained:
# Assay in all cases: PBM binding z-score (relative to random genomic background probes); higher = stronger binding; sequences stand for … in GC…GCGATTGACAGCGTAGAATGAAGG
# [1] = test system: FXR:RXRa (NR concentration 270 nM, RXRa partner concentration 90 nM)
# Summary of the method: (§1)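 Each nuclear receptor dimer, without ligand, was incubated for 1 h on custom Agilent 4×180K protein-binding microarrays. Binding was detected with antibodies against each partner (one per run), and scanned fluorescence was regression-normalized. The binding z-scores are referenced to random human genomic background probes.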
# [2] = test system: LXRa:RXRa (NR concentration 270 nM, RXRa partner concentration 90 nM)
# Summary of the method: as §1
# [3] = test system: LXRa homodimer (NR concentration 270 nM)
# Summary of the method: as §1
# [4] = test system: LXRb:RXRa (NR concentration 270 nM, RXRa partner concentration 90 nM)
# Summary of the method: as §1
# [5] = test system: LXRb homodimer (NR concentration 270 nM)
# Summary of the method: as §1
# [6] = test system: PPARa:RXRa (NR concentration 270 nM, RXRa partner concentration 90 nM)
# Summary of the method: as §1
# [7] = test system: PPARg:RXRa (NR concentration 180 nM, RXRa partner concentration 90 nM)
# Summary of the method: as §1
# [8] = test system: PPARg:RXRa 270nM:90nM, anti-RXR (NR concentration 270 nM, RXRa partner concentration 90 nM)
# Summary of the method: as §1
# [9] = test system: PPARg:RXRa 30nM:10nM, anti-RXR (NR concentration 30 nM, RXRa partner concentration 10 nM)
# Summary of the method: as §1
# [10] = test system: PPARg:RXRa 90nM:30nM, anti-RXR (NR concentration 90 nM, RXRa partner concentration 30 nM)
# Summary of the method: as §1
# [11] = test system: PPARg:RXRa DBDmut IVT, anti-RXR (DBD mutation: RXRa K156A/R161A, NR concentration 270 nM, RXRa partner concentration 90 nM)
# Summary of the method: as §1
# [12] = test system: PPARg:RXRa IVT, anti-PPARg (NR concentration 270 nM, RXRa partner concentration 90 nM)
# Summary of the method: as §1
# [13] = test system: PPARg DBDmut:RXRa IVT, anti-PPARg (DBD mutation: PPARg1 K132A/R137A, NR concentration 270 nM, RXRa partner concentration 90 nM)
# Summary of the method: as §1
# [14] = test system: PPARg DBDmut IVT, anti-PPARg (DBD mutation: PPARg1 K132A/R137A, NR concentration 270 nM)
# Summary of the method: as §1
# [15] = test system: PPARg homodimer (NR concentration 180 nM)
# Summary of the method: as §1
# [16] = test system: PXR:RXRa (NR concentration 270 nM, RXRa partner concentration 90 nM)
# Summary of the method: as §1
# [17] = test system: PXR homodimer (NR concentration 270 nM)
# Summary of the method: as §1
# [18] = test system: RARa:RXR (NR concentration 270 nM, RXRa partner concentration 90 nM)
# Summary of the method: as §1
# [19] = test system: RARa homodimer (NR concentration 270 nM)
# Summary of the method: as §1
# [20] = test system: RARb:RXRa (NR concentration 270 nM, RXRa partner concentration 90 nM)
# Summary of the method: as §1
Sequence,PBM binding z-score [1],PBM binding z-score [2],PBM binding z-score [3],PBM binding z-score [4],PBM binding z-score [5],PBM binding z-score [6],PBM binding z-score [7],PBM binding z-score [8],PBM binding z-score [9],PBM binding z-score [10],PBM binding z-score [11],PBM binding z-score [12],PBM binding z-score [13],PBM binding z-score [14],PBM binding z-score [15],PBM binding z-score [16],PBM binding z-score [17],PBM binding z-score [18],PBM binding z-score [19],PBM binding z-score [20]
TCTAGCGGGCCAGAGGGTCACTCAAGAGGTACGG,0.839,0.883,-0.748,1.08,-1.43,2.37,1.3,2.42,1.68,2.48,0.727,0.801,-0.857,-1.59,-0.0821,1.64,-0.599,2.17,-0.431,2.2
ACTCAAAGTTCATCTAGGTAACGTAAGATATGCT,6.73,6.05,5.36,4.18,2.43,4.79,3.49,3.98,1.56,2.74,1.43,2.81,2.23,2.06,3.4,5.34,7.92,4.08,2.11,5.33
GAGACAGGGTCAGCTAGAGGCCAGAGTATGGAAA,4.45,2.53,-0.421,2.21,-1.18,4.46,2.91,2.82,0.35,1.21,0.507,1.1,-0.524,-0.747,3.57,3.34,0.373,4.73,0.0826,4.09
GCTGCTAGGTCAGGCTGGTCAGCTAACGGGTACG,0.826,0.306,-0.725,-0.222,-1.11,1.3,0.457,0.956,-0.364,-0.0747,3.75,2.35,-1.05,-1.02,-0.17,-0.0298,-0.747,0.0805,-0.715,3.35
ATCTCTAGGTGACCAAGTTCAGTGAATGCCGAAC,0.185,0.357,0.0777,0.467,0.278,1.9,1.99,1.7,0.308,1.05,5.31,4.76,1.66,1.14,0.611,2.17,1.7,0.763,-0.118,1.7
TCATATAGGTAAATGCTAGGTGAAAGACCGATCT,1.17,1.12,0.232,0.72,-0.0647,1.48,1.22,2.38,3.79,2.96,3.73,2.45,1.16,1.31,1.02,0.594,0.174,0.931,0.867,0.44
